The list is not random: actives were taken first. Their share in the collection is about 2.9%.
EPAC1 ag val: Validation qHTS for agonist of cAMP-regulated guanine nucleotide exchange factor 3 (EPAC1); Rap guanine nucleotide exchange factor 3 (Homo sapiens), O95398; EPAC1 Rap1b BODIPY-GDP exchange, fluorescence; Potency, µM, without a hit: max response, positive = active, most hits filed as activators; 16,000 compounds, 1% hits; AID 1645883, 2021; further: nearly all actives have a fitted effect of over 70% in size
Target sequence (O95398 whole entry, looked up): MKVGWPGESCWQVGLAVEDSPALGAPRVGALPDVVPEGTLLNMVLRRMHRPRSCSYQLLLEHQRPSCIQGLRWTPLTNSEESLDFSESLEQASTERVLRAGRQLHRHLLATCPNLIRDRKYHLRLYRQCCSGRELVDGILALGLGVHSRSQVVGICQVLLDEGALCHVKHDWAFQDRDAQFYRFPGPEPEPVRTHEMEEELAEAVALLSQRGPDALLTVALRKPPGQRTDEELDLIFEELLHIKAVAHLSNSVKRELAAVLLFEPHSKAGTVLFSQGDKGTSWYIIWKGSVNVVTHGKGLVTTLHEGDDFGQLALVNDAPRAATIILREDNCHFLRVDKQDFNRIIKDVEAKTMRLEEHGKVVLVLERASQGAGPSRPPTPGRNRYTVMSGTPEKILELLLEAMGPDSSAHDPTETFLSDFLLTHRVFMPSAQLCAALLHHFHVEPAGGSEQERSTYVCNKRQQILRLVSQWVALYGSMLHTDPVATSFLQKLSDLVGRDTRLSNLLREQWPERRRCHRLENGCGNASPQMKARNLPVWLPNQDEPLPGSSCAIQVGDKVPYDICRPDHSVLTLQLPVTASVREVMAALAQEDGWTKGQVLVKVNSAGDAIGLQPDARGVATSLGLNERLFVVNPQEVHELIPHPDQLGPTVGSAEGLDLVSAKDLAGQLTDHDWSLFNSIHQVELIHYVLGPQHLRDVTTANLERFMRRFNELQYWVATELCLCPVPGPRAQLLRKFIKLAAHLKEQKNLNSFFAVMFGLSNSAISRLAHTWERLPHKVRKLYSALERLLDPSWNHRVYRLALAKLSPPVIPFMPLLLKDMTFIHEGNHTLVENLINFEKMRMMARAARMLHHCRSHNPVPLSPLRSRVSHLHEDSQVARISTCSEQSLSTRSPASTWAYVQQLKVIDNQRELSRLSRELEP
EPAC2 ant val: Validation qHTS for antagonist of cAMP-regulated guanine nucleotide exchange factor 4 (EPAC2); Potency, µM (top dose mostly 112 µM), without a hit: top-dose activity, negative = inhibition, hits mostly inhibitors; EPAC2 Rap1B BODIPY-GDP exchange, fluorescence; 16,000 compounds, 1.7% hits; Rap guanine nucleotide exchange factor 4 (Homo sapiens), Q8WZA2;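 further: 100% = activation by cAMP agonist control; nearly all actives have a fitted effect of over 40% in size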
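Normalized against a 6.5 mM cAMP agonist control, compounds were tested on 100 nM EPAC2 exchanging Rap1B-bound BODIPY-GDP (250 nM) for 50 uM GDP. Fluorescence drop (ex 480, em 540 nm) was tracked at room temperature over 30 min at 5-min intervals.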
An asterisk follows results filed as active; i = inactive; ? = inconclusive; ! = a repeat was not active; [ ] = dose if it differs, or a comment. The call rests on the fitted dose curve; in most records, active means well fitted curve in the direction sought with a large enough effect; inconclusive means small, poorly fitted or top-dose-only effect, or another doubt; inactive means no such curve, though single readings can be large; an effect the other way counts as inactive or inconclusive. Unless noted, on the % scale 0 is the no-effect control and ±100 the full control effect; potency means the concentration at half of the fitted maximal effect.

SMILES | EPAC1 ag val | EPAC2 ant val
CO[C@H]1C=CO[C@@]2(C)Oc3c(C)c(O)c4c(O)c(cc(O)c4c3C2=O)NC(=O)/C(C)=C\C=C/[C@H](C)[C@H](O)[C@@H](C)[C@@H](O)[C@@H](C)[C@H](OC(C)=O)[C@@H]1C | -12.1% | -15.9%
COc1cccc(-c2nc3cc4c(cc3cc2CN(C(=O)c2cc(C)nn2C)C2CC2)CCC4)c1OC | 0.4% | ?
Nc1ncnc2c1nc(Br)n2[C@H]1O[C@H]2COP(=O)(O)O[C@H]2[C@@H]1O | 1.12µM* | 3.55µM*
Cc1nc2cnc(N(C)C)nc2n(Cc2cccs2)c1=O | -14.3% | -30.5%
Cc1cn([C@H]2C[C@H](F)[C@@H](CO)O2)c(=O)[nH]c1=O | -5.8% | -9.5%
OCCCNCc1cc2ccc(F)cc2nc1N1CCN(c2cccc(Cl)c2)CC1 | 2.2% | -20.2%
COc1ccc2c(c1)OCC(Cc1ccc(OC)c(OC)c1)C2O (centres undefined) | -12.5% | ?
Cc1oc(-c2ccccc2NC(=O)C2CCC2)nc1CNC(=O)c1cccc(C(F)(F)F)c1 | 13.3% | -36.2%
CN(C)c1ccc(/C=C/c2ccnc3ccccc23)cc1Cl | 13.0% | ?
CCN1\C(=C/C=C/C=C/c2sc3ccccc3[n+]2CC)Sc2ccccc21 | -135.9% | ?
COc1ccc2[nH]cc(CCNc3ncnc4ccc(-c5cccc(C#N)c5)cc34)c2c1 | 23.6% | -22.5%
O=C(C[n+]1cccc2cc(Cl)ccc21)c1ccc(I)cc1 | 7.2% | -10.5%
Cc1cnc2ccccc2c1/C=C/c1ccc(N(C)C)cc1 | 100µM* | -34.1%
O=C1N[C@@H](Cc2c[nH]c3ccccc23)C(=O)N[C@H]1Cc1c[nH]c2ccccc12 | 3.7% | -1.5%
C=CS(=O)(=O)N(Cc1ccccc1)[C@H](CO)CC(C)C | -51.3% | 79.4µM*
COc1ccccc1CNc1nc(-c2cccc(C#N)c2)nc2ccccc12 | 100µM* | -16.6%
COc1ccc(-n2c(=O)c(-c3cccs3)nc3cnc(Nc4ccccc4)nc32)cc1 | ? | 12.1%
CCOC(=O)N1CCN(Cc2ccc3c(c2)CN(C(=O)c2cc(-c4ccccc4)no2)CCO3)CC1 | 6.4% | -18.0%
c1cnc2cc3c(cc2n1)[C@@H]1CNC[C@H]3C1 | 9.9% | -2.5%
CCOC(=O)C[C@H]1c2ccccc2S(=O)(=O)N1Cc1cccc(C(F)(F)F)c1 | -7.6% | 56.2µM*
NC[C@@H]1CC[C@@H](N)[C@@H](O[C@H]2[C@H](O)[C@@H](O[C@H]3O[C@H](CO)[C@@H](O)[C@H](N)[C@H]3O)[C@H](N)C[C@@H]2N)O1 | ? | 11.7%
CO[C@@H]1[C@@H](O[C@@H]2O[C@H](C)[C@@H](O[C@H]3C[C@@](C)(O)[C@@H](OC(=O)CC(C)C)[C@H](C)O3)[C@H](N(C)C)[C@H]2O)[C@@H](CC=O)C[C@@H](C)C(=O)/C=C/C2OC2C[C@@H](C)OC(=O)C[C@H]1OC(C)=O (some centres undefined) | -17.1% | 0.7%
COc1ccccc1CNc1nc(-c2ccc3c(c2)OCO3)nc2ccccc12 | 100µM* | -23.1%
COC(=O)c1c(OC)cc2c(c1C)Oc1c(Cl)c(O)c(Cl)c(C)c1C(=O)O2 | -77.9% | 4.47µM*
Cc1nc(CC(=O)NCC2Cc3cc(F)cc(-c4ccc(F)c(C)c4)c3O2)cs1 (centres undefined) | 11.0% | -47.6%
SMILES | EPAC1 ag val | EPAC2 ant val
COc1ccc(C(=O)c2ccc(C)cc2)c(O)c1 | -7.4% | ?
O=C(C[n+]1cccc2cc(Cl)ccc21)c1ccc(Br)cc1 | 112µM* | -26.1%
CCCN1CCC(=O)N([C@H](COc2ccccc2)CC(C)C)CC1 | -16.9% | 9.6%
O=C[C@H](O)[C@@H](O)[C@@H](O)[C@H](O)CO | -41.9% | -0.6%
COC(=O)c1cn([C@@H]2C[C@@H](C(=O)N3CCCCCC3)N(Cc3cc4ccccc4s3)C2)nn1 | -6.6% | ?
COc1cccc(Nc2ncc3nc(-c4cccs4)c(=O)n(Cc4cccs4)c3n2)c1 | ? | 4.1%
CCCCC[C@H]1CN(Cc2ccccc2)C(=O)[C@@H]1CC(=O)NCc1ccc(OC)cc1 | -81.9% | 22.4µM*
COC(=O)C[C@H]1c2ccc(C(F)(F)F)cc2S(=O)(=O)N1Cc1ccccc1 | -4.7% | 25.1µM*
C1=Cc2ccccc2/C1=C/c1ccc(/C=C2\C=Cc3ccccc32)cc1 | ? | 17.4%
Cc1ccc2c(/C=C/c3c[nH]c4ccccc34)ccnc2c1C | 100µM* | -12.6%
COC(=O)c1cccc(C(=O)N2CCc3c(C(=O)OC)c(OCc4ccccn4)cc(=O)n3CC2)c1 | -3.6% | 3.3%
CCCN=C(N)NCCC[C@H](N)C(=O)O | -1.9% | -23.0%
CCc1cc(C(=O)NCC2Cc3cc(C)cc(-c4cc(C(C)=O)ccc4F)c3O2)n(C)n1 (centres undefined) | 1.4% | ?
CC(O)(COc1ccccc1)c1ccc2c(c1)CN(Cc1cccn1-c1ccccn1)CCO2 (centres undefined) | -5.5% | -15.9%
c1ccc(-c2onc(-c3ccco3)c2-c2ccc3c(c2)OCO3)cc1 | 112µM* | -17.8%
C/C=C1\NC(=O)[C@H]2CSSCC/C=C/[C@H](CC(=O)N[C@H](C(C)C)C(=O)N2)OC(=O)C(C(C)C)NC1=O (some centres undefined) | -17.8% | -15.0%
CC#CCC(C)[C@H](O)/C=C/[C@@H]1[C@H]2c3cccc(CCCC(=O)O)c3O[C@H]2C[C@H]1O (some centres undefined) | 15.1% | -15.8%
NC(=O)CC[C@@H]1NC(=O)[C@H](Cc2ccccc2)NC(=O)[C@H](Cc2ccc(O)cc2)NC(=O)CCSSC[C@@H](C(=O)N2CCC[C@H]2C(=O)N[C@@H](CCCN=C(N)N)C(=O)NCC(N)=O)NC(=O)[C@H](CC(N)=O)NC1=O | 4.1% | -22.3%
CCCCCCCCCc1ccc(OCCOCCO)cc1 | -116.1% | ?
CCN(CC)c1ccccc1/C=C/[n+]1ccc(CCCCI)c2ccccc21 | -109.7% | 56.2µM*
C=CC1=C(C(=O)O)N2C(=O)[C@@H](NC(=O)/C(=N/OCC(=O)O)c3csc(N)n3)[C@H]2SC1 (stereo in doubt) | -17.9% | -18.5%[56.6 µM]
Cc1cc(C)c(S(=O)(=O)Nc2cccc(C(F)(F)F)c2)c(C)c1 | -10.5% | 39.8µM*
COc1ccc(Oc2ncc3nc(C)c(=O)n(Cc4cccs4)c3n2)cc1 | 112µM* | ?
CC(=O)N[C@@H](CSC/C=C(\C)CC/C=C(\C)CC/C=C(\C)CCC=C(C)C)C(=O)O | -2.4% | 89.1µM*!

High-throughput results from PubChem.
